VP16 counter: VP16 counterscreen qHTS for inhibitors of ROR gamma transcriptional activity | Drosophila S2 Gal4-VP16 UAS-luciferase, luminescence, 20 h | Potency, µM (series often up to 53.6 µM), usual class: inhibitors | 310,000 compounds, 3.5% hits;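 note: Gal4-VP16 expression switched on by copper sulfate through the metallothionein promoter; nearly all actives have a fitted effect of over 50% in size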
DT40 TDP1 no CPT: qHTS for Inhibitors of human tyrosyl-DNA phosphodiesterase 1 (TDP1): qHTS in cells in absence of CPT. DT40 Tdp1-/- hTDP1 cells, no CPT, ATP luminescence, 48 h. Potency, µM (top dose mostly 46.2 µM), hits mostly inhibitors. 420,000 compounds, 15% hits; note: nearly all actives have a fitted effect of over 55% in size
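Camptothecin absent (DMSO only). Human TDP1-complemented DT40 knockout cells, 400 cells/well, 37 °C for minimum 48 hr; ATP measured via CellTiter-Glo, 30 min dark incubation, luminescence.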
ELG1 repair inh: qHTS screen for small molecules that inhibit ELG1-dependent DNA repair in human embryonic kidney (HEK293T) cells expressing luciferase-tagged ELG1; HEK293T ELG1-luciferase reporter, luminescence, 16 h; DNA damage induced by 5-fluorouridine; Potency, µM (titrated, usually from 46.1 µM), actives largely listed as inhibitors; 330,000 compounds, 2.3% hits; AID 504467, 2011; note: nearly all actives have a fitted effect of over 55% in size
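5-Fluorouridine DNA damage + compound/DMSO, 2,000 cells/well, 16 h, 37 °C/5% CO2. ONE-Glo, 30 min RT, luminescence. Readout = decrease in reporter signal.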
RORg inh: qHTS for inhibitors of ROR gamma transcriptional activity; Nuclear receptor ROR-gamma (Mus musculus), P51450; Drosophila S2 Gal4-RORgamma UAS-luciferase reporter, 20 h; Potency, µM (series often up to 53.6 µM), usual class: inhibitors; 310,000 compounds, 5.4% hits; note: nearly all actives have a fitted effect of over 60% in size
Target sequence (P51450 whole entry, looked up, the tested form may be a part): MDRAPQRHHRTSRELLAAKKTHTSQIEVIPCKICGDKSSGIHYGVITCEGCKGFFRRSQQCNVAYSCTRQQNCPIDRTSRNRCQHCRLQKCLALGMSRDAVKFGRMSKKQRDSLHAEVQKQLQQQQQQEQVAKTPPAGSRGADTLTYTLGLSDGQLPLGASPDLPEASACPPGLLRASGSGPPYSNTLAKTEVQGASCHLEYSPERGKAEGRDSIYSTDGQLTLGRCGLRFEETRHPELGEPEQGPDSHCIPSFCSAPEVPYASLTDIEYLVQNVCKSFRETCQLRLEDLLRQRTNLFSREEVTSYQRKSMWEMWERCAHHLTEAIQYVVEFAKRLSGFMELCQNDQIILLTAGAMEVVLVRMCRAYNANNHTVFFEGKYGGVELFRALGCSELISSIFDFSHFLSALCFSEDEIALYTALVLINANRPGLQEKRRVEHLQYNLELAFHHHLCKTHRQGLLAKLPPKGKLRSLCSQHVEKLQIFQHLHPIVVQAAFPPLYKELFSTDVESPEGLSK
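A Gal4/UAS one-hybrid system in insect cells: metallothionein-promoter Gal4–ROR gamma fusion plus Photinus luciferase reporter. Copper sulfate 700 uM final, 20 hr ambient incubation, luminescent detection after 10 min with reagent.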
IL-1B inflam inh: qHTS for Inhibitors of Inflammasome Signaling: IL-1-beta AlphaLISA Primary Screen | THP-1 LPS/ATP IL-1B secretion, AlphaLISA, 16 h; stronger effect = lower value | activity change, % at 57.5 µM | 360,000 compounds, 4.7% hits | AID 743279, 2014; in the data active = activity change below about -50%; inconclusive = mostly about -30% to -49%
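THP-1 cells pretreated 1 hr with compounds (up to 57.5 uM final), then stimulated with LPS (250 ng/mL final) plus ATP (1.25 mM final); secreted IL-1B measured by AlphaLISA after 16 hr, decreased signal indicating inhibition.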
DT40 TDP1 CPT: qHTS for Inhibitors of human tyrosyl-DNA phosphodiesterase 1 (TDP1): qHTS in cells in presence of CPT; chicken DT40 Tdp1-/-;hTDP1 cells + 20 nM CPT, ATP luminescence, 48 h; Potency, µM (doses to about 46.2 µM), usual class: inhibitors; 420,000 compounds, 12% hits; AID 686979, 2013; note: nearly all actives have a fitted effect of over 55% in size
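Chicken DT40 Tdp1-/- cells stably complemented with human TDP1 were seeded at 400 cells/well in medium containing 20 nM camptothecin, exposed to pin-transferred compounds, and grown at 37 °C for at least 48 hr. Viability was read as ATP luminescence.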
Numbers stand for hits; 0 = inactive; ? = inconclusive; - = not tested or not shown; ! = not confirmed by another sample; [ ] = remark or other dose. Most compounds without a hit are left out; they make up all but 21% or so of the library. Unless noted, calls come from the whole dose curve; as a rule, active = well fitted curve in the direction sought with a large enough effect; inconclusive = small, poorly fitted or top-dose-only effect, or another doubt; inactive = no such curve, though single readings can be large; an effect the other way counts as inactive or inconclusive.

SMILES	VP16 counter	DT40 TDP1 no CPT	ELG1 repair inh	RORg inh	IL-1B inflam inh	DT40 TDP1 CPT
COc1ccc(OC)c(CC(NC(C)=O)C(=O)NC2CCN(c3cc(C)nc4ncnn34)CC2)c1 (stereo not drawn)	0	-	0	0	-	-
CCCc1nc2c3ccccc3ccn2c1Cc1cccc(Cl)c1	-	?	-	-	0	?
COc1ccc(C(=O)Nc2c(-c3ccccc3)nc3ccccn23)c(OC)c1	0	?	0	0	0	?
O=C(COc1cccc2c1CCN(Cc1ccccc1F)C2=O)N1CCCCC1	0	20.6µM	?	0	0	?
O=c1c2ccccc2[nH]c(=S)n1Cc1ccccc1	5.01µM	0	0	3.98µM	0	0
COc1ccc(-c2noc(CN(C(=O)c3ccc(C)cc3C)C(C)C)n2)cc1	-	14.6µM	-	-	-	23.1µM
CCOC(=O)C1(C)CCN1C(=O)c1ccc2c(c1)CCO2 (stereo not drawn)	-	0	-	-	0	0
CCOC(=O)C(CC)Sc1ccc2nnc(-c3cccnc3)n2n1 (stereo not drawn)	0	?	0	0	0	14µM!
O=C(NC1CCCCC1)c1nc(C2CCNCC2)oc1-c1ccccc1	-	?	-	-	-66	?
CN(C)CC(=O)c1ccc(-c2ccccc2)cc1	0	0	?	?	0	0
CN1CCN(c2ccccc2NC(=O)c2cccs2)CC1	0	0	0	0	0	0
CC[C@H](C)[C@H](NC(=O)[C@H](Cc1ccc(O)cc1)NC(=O)[C@@H]1CCCN1C(=O)[C@H](CCCCN)NC(=O)[C@@H](N)CCCCN)C(=O)N[C@@H](CC(C)C)C(=O)O	0	-	-	0	-	-
CCCCn1c(N)c(N(CCOC)C(=O)COC(=O)CNC(=O)c2ccc(Cl)c(Cl)c2)c(=O)[nH]c1=O	-	0	-	-	0	0
O=C(O)c1ccccc1C(=O)NCC(O)COc1ccc(Cl)cc1 (stereo not drawn)	0	0	?	0	?	0
Cc1ccc2c(c1)C1CN(C)CCC1N2S(=O)(=O)c1ccc(C#N)cc1 (stereo not drawn)	-	0	0	-	0	0
COCC(C)NC(=O)CCS(=O)(=O)c1nc(-c2ccc(OC)cc2)cc(C(F)(F)F)n1 (stereo not drawn)	-	4.6µM	?	0[0.365 µM]	-102	4.1µM
CCOC(=O)c1c(N)sc(N)c1C(=O)OCC	0	5.2µM	0	0	-71	4.6µM
COc1cccc(-c2cc(C(=O)NCC3CCCO3)c3cc(C)cc(C)c3n2)c1 (stereo not drawn)	0	26µM	0	0	0	23µM
CC(C)(C)c1ccc(C(=O)Nc2ccc(NC(=O)c3ccc(Cl)c(Cl)c3)cc2)cc1	-	15µM	-	-	-	12µM
Cc1ccc(-c2nnc(SCC(=O)N/N=C/c3ccccc3C(=O)O)n2-c2ccc(Cl)cc2)cc1	0	0	0	0	0	0
CS(=O)(=O)c1ccc(C(=O)Nc2nc(-c3ccco3)c(-c3ccco3)s2)cc1	-	20.6µM	0	-	?	?
CC1(C)CC2CC(C)(CN2C(=O)c2ccc([N+](=O)[O-])cc2)C1 (stereo not drawn)	0	?	0	0	0	21µM
Cc1ccc(N(CC(=O)NCc2ccc(F)cc2)C(=O)c2snc(C(N)=O)c2N)cc1C	0	0	0	0	0	0
COc1ccccc1C(=O)N/C(=C\c1cn(S(=O)(=O)N(C)C)c2ccccc12)C(=O)N1CCN(C)CC1	-	?	-	-	?	26µM
Cc1ccc(C(=O)c2cc([N+](=O)[O-])ccc2N2CCOCC2)c(C)c1	0	0.92µM	0	0	0	0.82µM
SMILES	VP16 counter	DT40 TDP1 no CPT	ELG1 repair inh	RORg inh	IL-1B inflam inh	DT40 TDP1 CPT
O=C(NCCN1CCOCC1)c1ccc2c(c1)N(Cc1ccccc1F)C(=O)c1ccccc1S2	0[10 µM]	0	0	0	0	21µM
CCNc1ccc(Br)cc(C(=O)/C=C/c2c(Cl)cccc2Cl)c1=O	?	4.61µM	?	10µM	-96.3	5.17µM
CCNc1nc(NCC)n2c(SCC(=O)Nc3cc(OC)ccc3OC)nnc2n1	-	0	0	-	0	?
COc1cccc(N2CCN(C(=O)c3cc4c(=O)n(Cc5cccs5)ccc4nc3C)CC2)c1	-	?	-	-	-	23µM
CNC(=O)c1ccc2snnc2c1	0	0	0	0	0	0
Cc1ccc2cc(NC(=O)c3ccc(C(C)(C)C)cc3)ccc2n1	0	?	?	0	-101	?
Cc1ccc2oc(C(=O)N3CCC(O)(c4cccc(C(F)(F)F)c4)CC3)c(C)c2c1	0	?	0	?	-52	0
O=C1NC(Cc2ccc(O)cc2)c2nc3cc(F)c(F)cc3c(=O)n2-c2cc3ccccc3cc21 (stereo not drawn)	-	?	-	-	0	?
CC(=O)Nc1ccc(S(=O)(=O)n2cnc3cc(C)c(C)cc32)cc1	11µM	18µM	?	0	0	8.2µM
COC(=O)c1ccc(N2C(=O)CC(Sc3n[nH]c(C)n3)C2=O)cc1 (stereo not drawn)	?	5.2µM	0	?	0	2.1µM
C=CCn1c(COc2ccccc2)nnc1SCC(=O)N/N=C/c1ccc(C)cc1	0	?	0	0	0	?
CC1(C2CC2)NC(=O)N(CC(=O)N2CCN(S(=O)(=O)c3ccc(F)c(F)c3)CC2)C1=O (stereo not drawn)	-	?	0	-	0	0
COc1cccc(C(=O)Nc2c(C(=O)NC(C)(C)C)oc3ccccc23)c1	-	?	-	-	-	18µM
O=c1c(-c2ccccc2)cocc1-c1ccccc1	-	0	-	-	0	0
COc1ccc(C(=O)NC2CC2)cc1OC1CCN(Cc2ccc(Cl)cc2)CC1	0	?	?	0	0	?
Cc1ccccc1NC(=O)C(Cl)=C(Cl)Cl	0[10 µM]	23.1µM	?	0	-97.0	20.6µM
CCn1c(C)cc(O)c(C(=O)Nc2cccc(Cl)c2)c1=O	0	3.7µM	?	0	0	?
O=C(COc1ccc(F)cc1)N1CCC(Cc2ccccc2)CC1	?	0	0	?	0	?
N#C/C(=N\Nc1ccc(Cl)cc1)C(=O)c1ccccc1	?	10µM	?	?	-52	9.2µM
CCOC(=O)C1CCN(c2nc(-c3ccc(Br)cc3)nc3ccccc23)CC1	0	4.11µM	?	0	0	5.8µM
COc1ccc(C(C)NC(=S)NCc2ccc(F)cc2)cc1OC (stereo not drawn)	?	?	0	12.6µM	0	0
COC(=O)c1nnn(CC(=O)NC(=O)Nc2cccc(Cl)c2C)c1C(=O)OC	0	0	0	0	0	0

High-throughput results from PubChem.
